Source: PubChem BioAssay (Tox21)
Where “and” joins values, the source holds several entries; their conditions need not be identical. Equal values may be shown once. Records with an inconclusive call do not appear. The source holds several records for some structures; these can differ, active in one and inactive in another. Calls of active or inactive are those of the source. Calls follow the shape of the dose curve; as a rule, active = well fitted cell-killing curve with a large enough effect in the repeat runs; inconclusive = weak or mixed curves, or effect the other way; inactive = no such curve, though single readings can be large or run the other way.
% is scaled to controls: 0 for no effect and ±100 for the full control effect; potency is read from the fitted curve at half-maximal effect.

Assay: qHTS assay to identify small molecule antagonists of the vitamin D receptor (VDR) signaling pathway - cell viability counter screen (AID 743225); also: nearly all actives have a fitted effect of over 50% in size
Settings: VDR-bla HEK293T viability, CellTiter-Glo luminescence, 16 h; series mostly up to 61 µM; viability change, negative = cytotoxic: at the top concentration
Procedure, shortened: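 HEK293T VDR-bla; cpd + 1a,25-(OH)2D3 3 nM final, 16 h 37C/5% CO2; B/G FRET substrate 2 h RT; then CellTiter-Glo 30 min RT, luminescence.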
With CC(C)(C)CC(C)(C)c1ccc(O)cc1 the Potency was 17.4 µM (active). For CNC(=O)Oc1cccc(N=CN(C)C)c1, the “viability change, negative = cytotoxic” value was 0.951% (inactive). With c1ccc2sc(SNC3CCCCC3)nc2c1 the Potency was “inactive”. In the case of O=C(N[C@H]1CN2CCC1CC2)c1ccc2c(c1)OCCO2, the “viability change, negative = cytotoxic” value is reported as -2.3% (inactive). With C=CCOC(=O)C(C)(C)OC(=O)c1cc(-n2c(=O)cc(C(F)(F)F)n(C)c2=O)ccc1Cl the “viability change, negative = cytotoxic” value was 6.7% (inactive). In the case of C=CCc1ccc(OC(=O)Cc2ccccc2)c(OC)c1, the “viability change, negative = cytotoxic” value is reported as 3% (inactive). With O=[N+]([O-])O[C@H]1CO[C@H]2[C@@H]1OC[C@H]2O[N+](=O)[O-] the “viability change, negative = cytotoxic” value was -2.84% (inactive). For C[C@H]1[C@@H]2Cc3ccc(O)cc3[C@@]1(C)CCN2C, the “viability change, negative = cytotoxic” value was 0.0686% [at 216 µM] (inactive). In the case of Cc1cnc(C2=NC(C)(C(C)C)C(=O)N2)c(C(=O)O)c1 (stereo not given), the “viability change, negative = cytotoxic” value is reported as -6.79% (inactive). For Cc1ncc(C[n+]2csc(CCO)c2C)c(N)n1, the “viability change, negative = cytotoxic” value was 12.1% (inactive). In the case of COc1cc(CC(C)N)c(OC)cc1Br (stereo not given), the “viability change, negative = cytotoxic” value is reported as -3.95% [at 78.8 µM] (inactive). For Cc1nc2ccccc2c(=O)n1-c1ccccc1Cl, the “viability change, negative = cytotoxic” value was 17.3% (inactive). In the case of CN(C)C(=O)Nc1cccc(OC(=O)NC(C)(C)C)c1, the “viability change, negative = cytotoxic” value is reported as 1.33% (inactive). For CN(C)c1ccc(N=O)cc1, the Potency was “inactive and 19.5 µM (active)”. With NP(N)(=O)NC(=O)c1ccc(F)cc1 the “viability change, negative = cytotoxic” value was 7.46% (inactive). For OC[P+](CO)(CO)CO, the Potency was “inactive”. In the case of C[C@@H]1C[C@@H]([C@H](O)CC2CC(=O)NC(=O)C2)C(=O)[C@@H](C)C1, the Potency is reported as “inactive”. For COC1=CC(=O)O[C@@H](/C=C/c2ccc3c(c2)OCO3)C1, the “viability change, negative = cytotoxic” value was -0.136% (inactive). With CCN(C(C)=O)c1cccc(-c2ccnc3c(C#N)cnn23)c1 the “viability change, negative = cytotoxic” value was -2.21% (inactive). For CCOC(=O)c1cn2nc(OP(=S)(OCC)OCC)cc2nc1C, the “viability change, negative = cytotoxic” value was -16.5% (inactive). In the case of O=C(O)CCCOc1ccc(Cl)cc1Cl, the “viability change, negative = cytotoxic” value is reported as 5.99% (inactive). In the case of COc1ccc(C(=O)c2c(C)n(CCN3CCOCC3)c3ccccc23)cc1, the “viability change, negative = cytotoxic” value is reported as 2.54% (inactive). For O=C(N/N=C/c1ccc([N+](=O)[O-])o1)c1cc([N+](=O)[O-])cc([N+](=O)[O-])c1O, the “viability change, negative = cytotoxic” value was 0.324% (inactive). In the case of Cc1ccccc1, the “viability change, negative = cytotoxic” value is reported as 1.16% (inactive). In the case of O=C(NC(=O)c1cc(F)c(F)cc1Cl)Nc1cc(F)ccc1N1CCC(C(=O)O)CC1, the “viability change, negative = cytotoxic” value is reported as -11.2% (inactive). With CCOP(=S)(S)OCC the “viability change, negative = cytotoxic” value was 13.8% [at 78.8 µM] (inactive). For C[C@]12C=CC3=C4CCC(=O)C=C4CC[C@H]3[C@@H]1CC[C@@H]2O, the “viability change, negative = cytotoxic” value was 9.93% (inactive). With CCCC[N+](CCCC)(CCCC)CCCC the “viability change, negative = cytotoxic” value was 0.142% (inactive). With CCCCC(CC)CO[N+](=O)[O-] (stereo not given) the “viability change, negative = cytotoxic” value was 1.65% (inactive). In the case of Nc1ccccc1C(=O)OCCc1ccccc1, the Potency is reported as “inactive”. With CCCSP(=S)(OCC)Oc1ccc(SC)cc1 (stereo not given) the “viability change, negative = cytotoxic” value was -3.97% (inactive). In the case of CC(Oc1cccc(Cl)c1)C(=O)O (stereo not given), the “viability change, negative = cytotoxic” value is reported as -8.4% (inactive). With Nc1c(Br)cc(Br)c2c1C(=O)c1ccccc1C2=O the “viability change, negative = cytotoxic” value was 23.4% [at 28.5 µM] (inactive). With C=CC(=O)NC(C)(C)CC(C)=O the “viability change, negative = cytotoxic” value was 6.84% (inactive). In the case of CCCBr, the “viability change, negative = cytotoxic” value is reported as -0.657% (inactive).
